In ChEMBL document CHEMBL4513216, “Probing the Open Global Health Chemical Diversity Library for Multistage-Active Starting Points for Next-Generation Antimalarials” (ACS Infect Dis, 2020) one finds INHIBITION data, which are given here for 105 compounds.

Hit rate of the full screen: of about 69,000 compounds, about 8,600 (12%) showed an effect of 50% or more. The list comes from a sample in which strong results are over-represented; it also holds similar structures and randomly drawn compounds.

The subject of the assay is Plasmodium berghei. Nature of the assay: Screen against P. berghei liver stage (PbLuc), transformed with Luciferase, at 10uM. Conditions: tested at 10 uM. It counts as functional, HepG2.
Take `O=C1NC2(CCN(CC(=O)N3CCOCC3)CC2)Nc2ccc(Br)cc21`: the INHIBITION stood at 23.89%.
The figure for `O=C(NC1CCN(c2cc(-n3ccnc3)ncn2)CC1)c1ccncc1` is 69.1%; for `O=C1CNc2ncnc(Nc3cnn(Cc4ccc(F)cc4)c3)c2N1` it is 65.8%.
The figure for `COc1cc(CCC(=O)N2CCC(c3cnccn3)CC2)on1` is 36.15%.
The result for `CCn1c(C2CCNCC2)nn(CCn2ccc(C)n2)c1=O` reads 21.1%.
On to `CC(C)COc1cncc(NCc2nnc3ccccn23)n1`, for which the INHIBITION came out at 64.3%.
For the compound `Cc1cc(F)cc(S(=O)(=O)Nc2ccn(CCCC#N)n2)c1`, the INHIBITION worked out at 26%.
For `CNC(=O)CN1CCCC12CCN(C(=O)c1cccc(F)c1)CC2`, the INHIBITION worked out at 14.9%.
Regarding `O=S(=O)(NCC1COc2ccccc2C1)N1CCCCCC1` (stereo not given), the INHIBITION is recorded as -9.3%.
For the compound `Cc1nc(N2CCOCC2)nc2c1COCC21CCN(CC2CC2)C1` (stereo not given), the INHIBITION came to 36.9%.
On to `CC(CN(C)Cc1cccc(-n2cccn2)c1)C(F)(F)F` (stereo not given), for which the INHIBITION was 17.735%.
The result for `CN(C)C(=O)CC1CC2(CCN(Cc3cccs3)CC2)c2ccccc21` (stereo not given) reads 45.2%.
Take `Cc1ccc(C(CNCc2nccn2C)N2CCOCC2)s1` (stereo not given): the INHIBITION is 47.4%.
`CCN(Cc1cccc(-c2ccncc2)c1)S(C)(=O)=O`: the INHIBITION is recorded as 29.6%.
The figure for `Cc1nc(CCNC(=O)C2CC(=O)N(C(C)C)C2)sc1C` (stereo not given) is 22.3%; for `Cc1cccc(NC(=O)Cn2nc3ccccn3c2=O)c1C` it is -7.35%.
The figure for `O=C(O)c1cccnc1CN1CCCCC1CCc1cccs1` (stereo not given) is 5.78%.
The figure for `COc1ccccc1OC1CCN(c2nc(N)nc3[nH]cnc23)CC1` is -18.8%.
Consider `Cc1nnc2n1CCN(C(=O)c1cc(Br)c(Cl)[nH]1)C2`, for which the INHIBITION is 18.85%.
The result for `CC(C)(C)c1cc(C[C@H]2CNCC[C@H]2CC(=O)Nc2ccccc2)no1` reads 44.4%; that for `O=C(c1ccco1)N1CCCC12CCN(c1ncccn1)CC2`, -72.6%.
Turning to `CCc1nc2n(n1)CC(NCc1cnn(-c3ccccc3)n1)CC2` (stereo not given), the INHIBITION was determined as 10.9165%.
`CCc1ccsc1C(=O)NCCn1nc2ccccn2c1=O`: the INHIBITION is 14.4%.
Regarding `CCSc1ncc(-c2cc(C3CCC3)nc(N)c2C#N)cn1`, the INHIBITION is recorded as 48.5%.
Consider `CSCC(=O)NC1(c2cccc(Cl)c2)CC1`, for which the INHIBITION was 8.41%.
The figure for `O=C(Nc1cnccn1)[C@H]1CC[C@@H]2[C@@H](CCN2Cc2ccccn2)O1` is -5.08%; for `Cc1ccccc1C(=O)NC1CCN(Cc2ncc(C(C)(C)C)o2)CC1` it is 66.1%; for `COc1cccc(OC)c1C(=O)NCC(c1cccn1C)N1CCCC1` (stereo not given) it is 30%.
Regarding `O=C(CN1CCCC1Cn1cncn1)NCCc1c(F)cccc1F` (stereo not given), the INHIBITION is recorded as 57.2%.
The result for `CC(C)CCN1C[C@@H]2C[C@H](C(=O)NCc3ccccc3)[C@H](C1)O2` reads 11.6%; that for `Cn1nc(C2CCN(CC(=O)NC3CC3)CC2)n(-c2ccccc2)c1=O`, -21.3%; that for `CCn1c(C2CCNCC2)nn(CCCc2ccccc2)c1=O`, 52.1%.
With `CCc1nc(C)c(CNC(=O)CCCN2CCCCC2)s1`, the INHIBITION is on record as 9.87%.
On to `CCN(C(C)=O)C(c1ccc(Cl)cc1)c1ccccn1` (stereo not given), for which the INHIBITION is reported as 33.7%.
Take `CC1CCN(CC(=O)N(C)CCc2noc(C3CC3)n2)C1=O` (stereo not given): the INHIBITION is reported as -22.1%.
Take `O=C(CCCNC(=O)Nc1ccc(F)cc1)Nc1cn[nH]c1`: the INHIBITION was found to be 20.7%.
The result for `COc1cccc(-c2cnc(C3CCNCC3)cn2)c1` reads -28.6%.
The figure for `O=C(Cc1ccc(F)cc1F)NCC(=O)Nc1ccccn1` is 45%; for `Clc1ccc2nncc(N3CCCCC3)c2c1` it is -0.991%.
For the compound `c1csc(-c2noc(C3CNC3)n2)c1`, the INHIBITION is 58.1%.
The result for `Cc1ccc(-c2nc(C(=O)NCC3CCOC3)cs2)cc1` (stereo not given) reads 41.5%; that for `NS(=O)(=O)CCN1CCN(c2ccccc2O)CC1`, -24.7%; that for `O=C(C1SCCc2sccc21)N1CCCCC1` (stereo not given), 62%.
The result for `COCC(C)(C#N)NC(=O)COc1ccccc1` (stereo not given) reads 66.7%; that for `CN(C)C(=O)N1CCN(c2ccc(Cl)nn2)C(=O)C1`, 16.8%; that for `CCN1CC(C(=O)N2CCN(c3cnn(C)c(=O)c3)CC2)CCC1=O` (stereo not given), -22%.
The figure for `CCN1CCN(c2ccc(CNC(=O)c3sccc3C)cn2)CC1` is -23.8%; for `CNC(=O)c1cccnc1NCc1ccc(Cn2cccn2)cc1` it is 21.9%.
In the case of `Cc1nc(C2CCCNC2)cc(N(C)CCc2ccccc2)n1` (stereo not given), the INHIBITION is given as -16.5%.
Regarding `Cc1nc(O)c2nnn(C[C@H]3CCCN3C(=O)C3CCCC3)c2n1`, the INHIBITION is given as 30.4%.
The figure for `CC(C)c1cc(NC(=O)CN2CCn3c(nnc3C3CC3)C2)on1` is 7.5%.
The figure for `CO[C@H]1CN(Cc2ccc(F)cc2)CC[C@@]12CCCO2` is 25.6%.
The result for `O=C1NCC[C@]12CN(Cc1ccncc1)C[C@H]2c1ccccc1` reads 51.3%.
Turning to `OC(COCc1ccccc1)CN1CCC(Cn2cccn2)CC1` (stereo not given), the INHIBITION came to 43.5%.
For the compound `Cc1ccc(CN2C[C@@H]3CCCO[C@@H]3[C@H](N(C)Cc3ccco3)C2)o1`, the INHIBITION is recorded as 18.5%.
The figure for `CC(C)Nc1nc2c(cc1C(=O)NCC1CC1)CCN(C)CC2` is 34.1%.
The figure for `Cc1n[nH]c(C2CN(C(=O)COCC(F)(F)F)CCO2)n1` (stereo not given) is 32.2%; for `O=C(Nc1ccccc1F)N1CCN(Cc2noc(C3CC3)n2)CC1` it is 11.8%; for `CN1CCN(C(=O)c2cc3sccc3n2Cc2ccccc2Cl)CC1` it is 11.7%.
Regarding `CC(=O)Nc1nc(C(=O)NCCOc2ccc(C)cc2)cs1`, the INHIBITION is 49.2%.
The figure for `COc1cc(N2C[C@H]3CN(C(=O)c4cccnc4)C[C@H]3C2)ncn1` is 0.164%; for `O=S(=O)(NCc1ccccc1)Nc1ccc(-n2ccnc2)cc1` it is 44.8%; for `CC(C)COc1cncc(NCC(O)c2ccco2)n1` (stereo not given) it is 20.8%.
Turning to `CCn1nc2c(cc1=O)CN(Cc1nc3ccccc3o1)CC2`, the INHIBITION came out at 8.24%.
As to `CN(CC(=O)N1CCN(CC(C)(C)O)CC1)c1ccc(Cl)cn1`, the INHIBITION was 25%.
The figure for `Cc1noc(C2CCN(C(=O)C3CCCO3)CC2)n1` (stereo not given) is 35.6%; for `Cc1nc2cc(C3CCN(Cc4ccccc4F)C3)nn2c(O)c1C` (stereo not given) it is 61.7%; for `CCn1nc(C)c(S(=O)(=O)N(C)c2ccc(Cl)cn2)c1C` it is 0.643%.
The result for `COc1ccc(S(=O)(=O)N2CCN(C)c3ncccc3C2)cc1` reads 42.1%.
Turning to `COc1ncccc1CN1CCC2(CC1)CC(OCC1CC1)CO2` (stereo not given), the INHIBITION is recorded as 56.4%.
As for `CCOC(=O)CCNC(=O)c1cc(Cl)cc2cccnc12`, the INHIBITION is 30.5%.
For `Cc1cnc(C(=O)N2CCCC(Cn3cc(C4CC4)nn3)C2)cn1` (stereo not given), the INHIBITION was -66.7%.
The figure for `COc1ccc(CNCC2CCN(c3ccccc3OC)C2)cc1O` (stereo not given) is -29.1%; for `Cc1ccc(S(=O)(=O)NC(C)C#N)cc1Br` (stereo not given) it is 4.95%; for `O=C1CN(c2ccc(CNc3cncc(-n4cccn4)n3)cc2)CCN1` it is 40.5%.
Consider `CC(C)CN(Cc1ccsc1)C(=O)CCCn1cncn1`, for which the INHIBITION is 62.8%.
Take `CC(C)NC(=O)C1CN(Cc2ccsc2)Cc2ccnn2C1` (stereo not given): the INHIBITION is 37.9%.
`CC(C)c1ccc(CN2CCC3(CCCN(c4nncs4)C3)C2)cc1` (stereo not given): the INHIBITION amounted to 60.4%.
The result for `CC(C)N(C)Cc1nnn2c1CN(Cc1cccnc1)CCC2` reads -50.9%.
The figure for `CN(Cc1cccnc1)C1CC2(CCN(c3ncccn3)CC2)C1` is -20.8%; for `CC(C)OCCCNC(=O)CN(c1ccc(F)c(F)c1)S(C)(=O)=O` it is 62.3%.
`NC(=O)CN1CCCC(CCCc2ccccn2)(C(N)=O)C1` (stereo not given): the INHIBITION is on record as -0.902%.
Turning to `CCCN(CCc1ccccn1)C(=O)Cn1cc(C)cn1`, the INHIBITION turned out to be 78.8%.
The result for `Cc1c[nH]nc1C1CCN(S(=O)(=O)N(C)C)C1` (stereo not given) reads -9.32%; that for `Cc1cc(NC(=O)CCn2nc(C)c3ccccc32)n(C(C)C)n1`, 59%.
The figure for `COc1cc(C(=O)NS(=O)(=O)c2cccc(C#N)c2)cc(Cl)c1OC` is -5.25%; for `CCC(CNC(=O)COC)Oc1cccc(F)c1` (stereo not given) it is 26.7%.
As to `Cc1nnc(NCC2(c3ccc(Cl)cc3Cl)CCOCC2)c(C#N)c1C`, the INHIBITION came to 52.9%.
The result for `CC(=O)N1CC(=O)N(c2ccsc2)CC12CCN(Cc1ccoc1)C2` (stereo not given) reads -3.58%; that for `O=C(CCN1CCc2ccccc21)N1C[C@@H](O)[C@H](N2CCCC2)C1`, 56.8%.
The figure for `CC(C)c1cc(N2CCSCC2)n2nccc2n1` is -6.03%; for `O=C(O)c1nnn(-c2ccc(F)c(F)c2)c1-c1ccncc1` it is -6.32%; for `N[C@@H]1c2ccccc2C2(CCN(C(=O)c3ccccc3O)CC2)[C@H]1O` it is -5.395%.
The figure for `CN(C)CCN1C(=O)CCC12CCCN(C(=O)c1cccnc1)CC2` (stereo not given) is -38.1%; for `CS(=O)(=O)N1CC2(CCCN(C3COC3)C2)Cc2ccccc21` (stereo not given) it is 28.4%.
Turning to `Cc1c(C(C)NCC2CCCC2)cnn1-c1ccc(F)cc1F` (stereo not given), the INHIBITION turned out to be 62.9%.
For the compound `COCCc1noc(CN2CCc3nn(C(C)C)c(=O)cc3C2)n1`, the INHIBITION turned out to be 48.2%.
For `CC(C)n1cnc2c1C(C(=O)N1CCCC1)N(CC1CC1)CC2` (stereo not given), the INHIBITION came out at 13.7%.
Take `O=C(c1coc(COc2cccc3cnccc23)n1)N1CCCCCC1`: the INHIBITION worked out at 84.1%.
The result for `CCc1ccc(C(O)CN2CCN(c3cccc(OC)c3)CC2)cc1` (stereo not given) reads 54%; that for `CCc1nnc2n1CCN(Cc1ncc(-c3ccc(F)cc3)o1)C2`, -3.235%; that for `CCc1n[nH]c(C2CN(Cc3nnc(C4CC4)o3)CCO2)n1` (stereo not given), 13.3%.
The figure for `c1cncc(N2CCCC3(CN(Cc4cccs4)CCO3)C2)c1` (stereo not given) is 63.7%; for `COc1ccc(NC(=O)CCSc2ccc3nncn3n2)c(OC)c1` it is 28.1%; for `COc1c(CNCCNC(=O)c2cccc(C)c2)c(C)nn1C` it is 33.8%.
